# From the supplement of paper PMC8866396
# Where a name gives a salt, the structure may show the parent alone. ± gives the standard deviation of the averaged measurements.
# Key:
# IL-6-GFP PC-9GR = assay: cell viability (CCK-8 OD) relative to DMSO control (fraction of control); higher = more viable cells; conditions: compound concentration: 10 uM; treatment time: 48 h
# In short: (§1)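 Compounds from a purchased library of 510 were each tested at a final 10 μM for 48 h on PC-9 and PC-9GR lung cancer cells plated at 3000 cells/well in 96-well plates. These cells overexpressed IL-6-GFP from a lentiviral construct. Viability came from CCK-8 absorbance, given as the optical density of each well over that of the vehicle control well, across independent replicates numbering two.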
# IL-6-GFP PC-9 = assay: as above; conditions: compound concentration: 10 uM; treatment time: 48 h
# In short: as §1
SMILES,cell viability (IL-6-GFP PC-9GR),cell viability (IL-6-GFP PC-9)
Cc1ccc(Nc2nccc(N(C)c3ccc4c(C)n(C)nc4c3)n2)cc1S(N)(=O)=O.Cl,0.886 ± 0.13,0.532 ± 0.1
O=C(O)c1ccccc1OP(=O)(O)O [Fosfosal],0.943 ± 0.088,1.01 ± 0.21
CCN1CCN(Cc2ccc(Nc3ncc(F)c(-c4cc(F)c5nc(C)n(C(C)C)c5c4)n3)nc2)CC1.CS(=O)(=O)O,0.42 ± 0.27,0.415 ± 0.016
CC(C(=O)O)c1ccc(C(=O)c2cccs2)cc1 (configuration not stated) [Suprofen],1.53 ± 0.58,1.13 ± 0.022
OCC1OC(c2ccc(F)c(Cc3cc4ccccc4s3)c2)C(O)C(O)C1O (configuration not stated) [Ipragliflozin (ASP1941)],0.779 ± 0.068,1.06 ± 0.12
CC(C)=CCCC(C)(OC1OC(CO)C(O)C(O)C1O)C1CCC2(C)C1C(O)CC1C3(C)CCC(O)C(C)(C)C3C(OC3OC(CO)C(O)C(O)C3O)CC12C (configuration not stated) [Ginsenoside Rg1],1.16 ± 0.26,1.15 ± 0.17
C=C1CCC2C(C)(COC(=O)CCC(=O)O)C(OC(=O)CCC(=O)O)CCC2(C)C1/C=C/C1=CCOC1=O (configuration not stated) [Dehydroandrographolide Succinate],0.966 ± 0.062,1.16 ± 0.016
COc1ccc(-c2ccc3cc(C(=O)O)ccc3c2)cc1C12CC3CC(CC(C3)C1)C2 [Adapalene],1.15 ± 0.15,0.765 ± 0.3
COC(=O)/C=C/C(=O)OC [Dimethyl Fumarate],1.13 ± 0.16,1.33 ± 0.26
O=c1oc2cc(O)ccc2s1 [Tioxolone],1.06 ± 0.041,1.121 ± 0.0078
C=CC(=O)Nc1cccc(Oc2nc(Nc3ccc(N4CCN(C)CC4)cc3)nc3ccsc23)c1,0.393 ± 0.19,0.465 ± 0.07
CCC(c1ccc(O)cc1)C(CC)c1ccc(O)cc1 (configuration not stated) [Hexestrol],1.28 ± 0.31,1.16 ± 0.15
CC1=C(CC(=O)O)c2cc(F)ccc2/C1=C\c1ccc(S(C)=O)cc1 (configuration not stated) [Sulindac],1.12 ± 0.075,0.821 ± 0.32
CC(C)CC(NC(=O)CNC(=O)c1cc(Cl)ccc1Cl)B1OC(=O)CC(CC(=O)O)(C(=O)O)O1 (configuration not stated) [Ixazomib Citrate (MLN9708)],0.316 ± 0.3,0.339 ± 0.12
Cc1ccc(Cl)c(Nc2ccccc2C(=O)[O][Na])c1Cl [Meclofenamate Sodium],0.983 ± 0.054,1.02 ± 0.11
CC(=O)N1CC(O)CC1C(=O)O (configuration not stated) [Oxaceprol],1.22 ± 0.15,1.05 ± 0.098

SMILES,cell viability (IL-6-GFP PC-9GR),cell viability (IL-6-GFP PC-9)
Cc1cccc(N(C)C(=S)Oc2ccc3ccccc3c2)c1 [Tolnaftate],1.38 ± 0.047,0.8891 ± 0.0065
CC1(C)OC2CC3C4CCC5=CC(=O)C=CC5(C)C4(F)C(O)CC3(C)C2(C(=O)CO)O1 (configuration not stated) [Triamcinolone Acetonide],1.15 ± 0.023,0.9016 ± 0.0065
Nc1n[n+]([O-])c2ccccc2[n+]1[O-] [Tirapazamine],1.09 ± 0.25,0.676 ± 0.12
Cc1cc(S(=O)(=O)[O-])c2c(C)ccc(C(C)C)cc1-2.[Na+] [Sodium gualenate],1.45 ± 0.46,0.583 ± 0.022
CNC(=NC#N)NCCSCc1nc[nH]c1C [Cimetidine],1.56 ± 0.74,1.15 ± 0.23
CCOC(=O)c1c(N)sc2c1CCN(Cc1ccccc1)C2.Cl [Tinoridine hydrochloride],1.12 ± 0.27,1.12 ± 0.061
CCCCCCCCCCCCCCCCCCOP(=O)([O-])OC1CC[N+](C)(C)CC1 [Perifosine (KRX-0401)],0.943 ± 0.084,0.786 ± 0.059
CCCCOc1ccc(C(=O)CCN2CCCCC2)cc1.Cl [Dyclonine HCl],1.34 ± 0.43,1.12 ± 0.076
O.S=c1nc[nH]c2nc[nH]c12 [6-Mercaptopurine (6-MP) Monohydrate],0.92 ± 0.11,0.978 ± 0.19
CC(=O)Nc1ccc(OC(=O)c2ccccc2OC(C)=O)cc1 [Benorylate],1.54 ± 0.41,1.13 ± 0.046
CCCCNC(=O)NS(=O)(=O)c1ccc(C)cc1 [Tolbutamide],1.13 ± 0.081,1.2 ± 0.16
CC(=O)OCC(=O)C1(O)CCC2C3CCC4=CC(=O)CCC4(C)C3C(=O)CC21C (configuration not stated) [Cortisone acetate],1.29 ± 0.26,1.12 ± 0.1
CC(C)Cn1cnc2c(N)nc3ccccc3c21 [Imiquimod],0.774 ± 0.57,1 ± 0.24
O=c1c(-c2ccc(O)cc2)coc2cc(O)cc(O)c12 [Genistein],0.975 ± 0.05,0.58 ± 0.32
FC(F)(F)c1ccc(CNc2ccc(Cc3c[nH]c4ncc(Cl)cc34)cn2)cn1 [Pexidartinib (PLX3397)],0.789 ± 0.2,0.898 ± 0.048
